In the library only some 8.6% were active in any assay of this set; here they are far more common.
MARV entry inh = inhibitors of Marburg virus binding or entry into cells; Potency, µM (doses to about 49.2 µM), usual class: inhibitors; AID 720532; Marburg virus pseudotype entry/binding inhibition, cell-based; hit rate 6.5% among 18,000
LASV entry inh = blocks Lassa virus binding or cell entry; Lassa virus pseudotyped entry inhibition, cell-based qHTS; AID 720533; hit rate 4.1% among 18,000; Potency, µM (series often up to 49.2 µM), hits mostly inhibitors
Large screens that a line does not name were inactive; ! = not active in a repeat. Calls come from the whole dose curve; tested in HEK293 cells.

C[C@@H]1CC2CCC[C@@H]2[C@]2(O1)C(=O)Nc1cccc(Br)c12 (some centres undefined)	none
CCC1OC(=O)C(C)[C@@H](O[C@H]2C[C@@](C)(OC)C(O)C(C)O2)C(C)[C@@H](O[C@@H]2OC(C)CC(N(C)C)C2O)[C@@](C)(O)CC(C)CN(C)C(C)C(O)[C@]1(C)O (some centres undefined)	MARV entry inh 0.631µM, LASV entry inh inconclusive
C=C(C)C(O)C=Cc1ccccc1OC (centres undefined)	none
CC(=O)[C@]1(O)CCC2C3CCC4=CC(=O)CC[C@@]4(C)C3CC[C@]21C (some centres undefined)	none
C=CC[C@H]1C[C@H]2CC=CP(=O)(O2)O1	none
CC(=O)Oc1ccc(C2(c3ccc(OC(C)=O)cc3)Oc3ccccc3NC2=O)cc1	LASV entry inh 10µM
O=C1c2ccccc2C(=O)N1CCCC[C@]12Cc3ccccc3[C@H](O1)c1c(c3ccccc3oc1=O)O2	none
C[C@@H]1CN(Cc2ccc3c(c2)CN(Cc2nc(-c4ccccc4)cs2)CCO3)C[C@H](C)O1	none
C=C(C)C(O)C=Cc1ccc(C(F)(F)F)cc1 (centres undefined)	MARV entry inh inconclusive
OCCN1CCN(CCCN2c3ccccc3Sc3ccc(C(F)(F)F)cc32)CC1	MARV entry inh 7.1µM, LASV entry inh 16µM!
Cc1cc(/C=C/c2ccc3cc(N(C)C)ccc3[n+]2C)c(C)n1-c1ccccc1	MARV entry inh inconclusive, LASV entry inh 10µM
CCCCOC(=O)c1ccc(N)cc1	LASV entry inh inconclusive
CN1C2CCC1CC(OC(c1ccccc1)c1ccc(Cl)cc1)C2 (centres undefined)	MARV entry inh 4µM, LASV entry inh 11µM
CN(Cc1ccccc1)Cc1ccccc1	none
CCCCCC(=O)N1C[C@H](O)[C@@H](n2cc(-c3ccc(F)cc3)nn2)C[C@H]1c1ccccc1	none
CCOC(=O)[C@@H]1CSCCS(=O)(=O)N1C(=O)[C@@H](NC(=O)OC(C)(C)C)[C@@H](C)CC	none
CC(=O)Nc1ccc(-c2nc3ccc(Cl)cc3[nH]2)cc1	none
Cc1ccc(S(=O)(=O)NCl)cc1	none
C[C@@]12CC[C@H](O)C[C@@H]1CC[C@H]1[C@@H]2C[C@@H](O)[C@]2(C)[C@@H](C3=CC(=O)OC3)CC[C@]12O	MARV entry inh 1.41µM, LASV entry inh 3.55µM
COC(=O)N[C@H](C(C(=O)OC)=C(C)NCc1ccccc1)c1cccc(C)c1	none (no result: LASV entry inh)
CC(=O)C1CCC2C3CCC4CC(O)CCC4(C)C3CC(O)C12C (centres undefined)	none
CN(C)C(=O)C(CCN1CCC(O)(c2ccc(Cl)cc2)CC1)(c1ccccc1)c1ccccc1	MARV entry inh 6.3µM, LASV entry inh 25µM!
O=S(=O)(O)c1ccc(Nc2ncnc3c2ncn3[C@@H]2O[C@H](CO)[C@@H](O)[C@H]2O)cc1	none
COc1ccc(CC2NC[C@H](O)[C@H]2OC(C)=O)cc1 (some centres undefined)	MARV entry inh 0.32µM, LASV entry inh 0.32µM
CC(C)=CCC[C@](C)(O[C@@H]1O[C@H](CO)[C@@H](O)[C@H](O)[C@H]1O)[C@H]1CC[C@]2(C)[C@@H]1[C@H](O)C[C@@H]1[C@@]3(C)CC[C@H](O[C@@H]4O[C@H](CO)[C@@H](O)[C@H](O)[C@H]4O[C@@H]4O[C@H](CO)[C@@H](O)[C@H](O)[C@H]4O)C(C)(C)[C@@H]3[C@@H](O)C[C@]12C	MARV entry inh inconclusive
COC(=O)[C@@H]1CC[C@H](C)[C@@H](c2ccc(C)cc2)N1C(=O)c1ccc(C=NO[C@@H](C)c2cn([C@H](CO)Cc3ccccc3)nn2)cc1	none (no result: LASV entry inh)
O=C(CC(=O)c1ccccc1)c1ccccc1	none
CN1C2CCC1CC(OC(c1ccccc1)c1ccccc1N)C2 (centres undefined)	MARV entry inh 18µM
O=C1C=CC2=C3c4cc(O)c(O)cc4CC3(O)COC2=C1O (centres undefined)	MARV entry inh 3.2µM
Cc1cccc(CNc2ncnc3ccc(-c4ccccc4CN(C)C)cc23)c1	MARV entry inh 10µM, LASV entry inh inconclusive
COC[C@@H]1CCCN1[C@@H]1C[S+](=O)([O-])N[C@@H]1COCc1ccccc1	none
COc1ccc(-c2ccc3c(NC(=O)C4CC4)n[nH]c3n2)cc1	none
COc1ccccc1Nc1ncc(-c2ccccc2)o1	none
COc1cc2c(cc1Nc1nc(Nc3ccsc3C(N)=O)c3cc[nH]c3n1)N(C(=O)CN(C)C)CCC2	MARV entry inh 1.6µM (no result: LASV entry inh)
CCCCCCCCCCC1=C(C)C(=O)C(OC)=C(OC)C1=O	none
Oc1cc(O)cc(/C=C/c2ccc(O)c(O)c2)c1	MARV entry inh 20µM!, LASV entry inh 22µM
c1ccc2c(N3CCNCC3)nc(-c3ccc4c(c3)OCO4)nc2c1	MARV entry inh 10µM
CC12C=C(C=Cc3ccc(Br)cc3)C(C)(C1)C(c1ccc(Br)cc1)CC2=O (centres undefined)	none (no result: LASV entry inh)
CC1CC[C@@]2(OC1)OC1CC3C4CC[C@@H]5CC(O)CC[C@@]5(C)C4CC[C@]3(C)C1C2C (some centres undefined)	none
OC/C=C/c1ccccc1	none
COC(=O)C1=C(C)NC(C)=C(C(=O)OCCN(C)Cc2ccccc2)C1c1cccc([N+](=O)[O-])c1 (centres undefined)	MARV entry inh 11µM, LASV entry inh 25µM!
COC(=O)c1ccc(CN2CCC3(CCC(CNC(=O)c4ccccc4)O3)CC2)cc1 (centres undefined)	none
COC(=O)N[C@H](C(C(=O)OC)=C(C)NCc1ccccc1)c1ccco1	none
